We go through one sequence from PMC7862700, “An all-to-all approach to the identification of sequence-specific readers for epigenetic DNA modifications on cytosine”.

Assay in all cases: DAPPL (digital affinity profiling via proximity ligation, sequencing); 10 mM Tris-HCl pH 7.5, 50 mM NaCl, 1 mM DTT, 4% glycerol, room temperature, 30 min; GST-TFs on glutathione beads, 16-mer random dsDNA library, 0.1% formaldehyde crosslink after washing; high values mean tight binding
The target of assay [1] is T1, FLI1 (Homo sapiens, UniProt Q01543 1-452).
T1 sequence: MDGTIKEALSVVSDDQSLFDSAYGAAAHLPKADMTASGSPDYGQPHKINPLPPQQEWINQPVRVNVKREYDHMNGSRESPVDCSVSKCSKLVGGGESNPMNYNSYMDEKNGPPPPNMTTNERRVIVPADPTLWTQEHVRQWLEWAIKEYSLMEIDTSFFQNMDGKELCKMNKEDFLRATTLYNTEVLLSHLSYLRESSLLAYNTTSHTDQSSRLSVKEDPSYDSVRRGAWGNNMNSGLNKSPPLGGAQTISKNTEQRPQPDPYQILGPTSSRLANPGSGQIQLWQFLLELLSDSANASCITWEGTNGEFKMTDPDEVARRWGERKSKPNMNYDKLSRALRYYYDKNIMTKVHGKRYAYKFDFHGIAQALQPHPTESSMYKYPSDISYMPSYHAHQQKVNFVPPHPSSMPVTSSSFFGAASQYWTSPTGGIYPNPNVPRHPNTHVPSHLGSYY
To be noted: protein: recombinant; tags: N-terminal GST; dsDNA, one strand shown. Summed up:
(§1)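 A tag-only sample was pooled with DNA-barcoded human transcription factors that had been expressed in yeast as GST fusions and captured on glutathione beads. The pools were incubated for 30 min at room temperature with 200 nmole of a random double-stranded 16-mer DNA library in Tris/NaCl/DTT/glycerol buffer, then washed, crosslinked with 0.1% formaldehyde, proximity-ligated (BsaI/T4 ligase, 1 h, 37 °C), PCR-amplified and sequenced on an Illumina NextSeq500. Binding signal is each hexamer's read frequency for a factor divided by its frequency for the tag-only sample.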

Assay [2] concerns the target T2, ELK1 (Homo sapiens, UniProt P19419 1-428).
T2 sequence: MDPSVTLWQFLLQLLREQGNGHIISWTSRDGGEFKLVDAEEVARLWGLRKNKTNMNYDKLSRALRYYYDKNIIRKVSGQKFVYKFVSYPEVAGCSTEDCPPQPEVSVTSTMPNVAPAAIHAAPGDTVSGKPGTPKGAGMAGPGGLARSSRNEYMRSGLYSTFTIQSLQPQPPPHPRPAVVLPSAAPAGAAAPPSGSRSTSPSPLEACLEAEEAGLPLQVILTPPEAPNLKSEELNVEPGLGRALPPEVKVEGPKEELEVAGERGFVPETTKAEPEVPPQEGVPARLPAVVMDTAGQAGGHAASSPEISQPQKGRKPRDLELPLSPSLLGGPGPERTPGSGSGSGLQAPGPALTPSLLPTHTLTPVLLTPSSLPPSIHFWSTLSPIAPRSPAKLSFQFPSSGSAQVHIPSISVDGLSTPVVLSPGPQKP
The settings on record: protein: recombinant; tags: N-terminal GST; dsDNA, one strand shown. Summed up:
as §1

The target of assay [3] is T3, GABPA (Homo sapiens, UniProt Q06546 1-454).
T3 sequence: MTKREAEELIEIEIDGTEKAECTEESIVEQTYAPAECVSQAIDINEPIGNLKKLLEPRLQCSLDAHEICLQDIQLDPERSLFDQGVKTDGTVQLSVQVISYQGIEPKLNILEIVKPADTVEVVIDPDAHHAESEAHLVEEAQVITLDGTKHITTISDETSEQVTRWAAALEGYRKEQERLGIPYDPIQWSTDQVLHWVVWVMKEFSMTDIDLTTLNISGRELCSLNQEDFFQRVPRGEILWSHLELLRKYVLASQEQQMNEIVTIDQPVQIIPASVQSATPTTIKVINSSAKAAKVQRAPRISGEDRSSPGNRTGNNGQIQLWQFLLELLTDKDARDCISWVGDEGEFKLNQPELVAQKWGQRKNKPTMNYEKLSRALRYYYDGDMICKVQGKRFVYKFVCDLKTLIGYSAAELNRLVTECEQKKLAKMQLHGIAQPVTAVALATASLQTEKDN
The settings on record: protein: recombinant; tags: N-terminal GST; dsDNA, one strand shown. Summed up: as §1

Assay [4] concerns the target T4, ERG (Homo sapiens, UniProt P11308 1-479).
T4 sequence: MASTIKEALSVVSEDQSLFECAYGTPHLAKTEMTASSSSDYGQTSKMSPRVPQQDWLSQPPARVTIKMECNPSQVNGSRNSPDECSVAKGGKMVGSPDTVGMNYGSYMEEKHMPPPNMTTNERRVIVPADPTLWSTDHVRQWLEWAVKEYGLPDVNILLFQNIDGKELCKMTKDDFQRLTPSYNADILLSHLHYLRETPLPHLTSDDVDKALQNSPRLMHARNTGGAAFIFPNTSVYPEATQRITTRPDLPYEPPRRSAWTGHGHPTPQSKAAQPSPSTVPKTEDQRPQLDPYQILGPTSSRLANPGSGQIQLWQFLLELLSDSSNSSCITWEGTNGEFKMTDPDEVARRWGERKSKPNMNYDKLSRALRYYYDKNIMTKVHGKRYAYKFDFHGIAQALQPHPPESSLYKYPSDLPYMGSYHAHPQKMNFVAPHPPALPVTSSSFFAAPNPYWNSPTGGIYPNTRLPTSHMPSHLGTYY
To be noted: protein: recombinant; tags: N-terminal GST; dsDNA, one strand shown. The essentials:
as §1

The target of assay [5] is ELF1 (Homo sapiens, UniProt P32519 1-619). To be noted: protein: recombinant; tags: N-terminal GST; dsDNA, one strand shown. Summed up: as §1
The target in assay [6] is T5, EHF (Homo sapiens, UniProt Q9NZC4 1-300).
T5 sequence: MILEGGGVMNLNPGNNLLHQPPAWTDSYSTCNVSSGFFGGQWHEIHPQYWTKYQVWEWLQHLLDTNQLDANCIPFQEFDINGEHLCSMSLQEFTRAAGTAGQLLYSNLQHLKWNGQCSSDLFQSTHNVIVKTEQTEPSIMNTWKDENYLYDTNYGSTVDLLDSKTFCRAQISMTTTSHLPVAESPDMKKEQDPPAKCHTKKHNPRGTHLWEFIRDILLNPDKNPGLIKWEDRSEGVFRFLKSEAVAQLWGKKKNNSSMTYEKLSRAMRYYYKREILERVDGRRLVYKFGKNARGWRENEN
The settings on record: protein: recombinant; tags: N-terminal GST; dsDNA, one strand shown. The essentials: as §1

For assay [7], the target named is SPI1 (Homo sapiens, UniProt P17947 1-270). To be noted: protein: recombinant; tags: N-terminal GST; dsDNA, one strand shown. The essentials: as §1
Assay [8] has as its target SPIB (Homo sapiens, UniProt Q01892 1-262). To be noted: protein: recombinant; tags: N-terminal GST; dsDNA, one strand shown. Summed up: as §1
In assay [9] the target is T6, ELK3 (Homo sapiens, UniProt P41970 1-407).
T6 sequence: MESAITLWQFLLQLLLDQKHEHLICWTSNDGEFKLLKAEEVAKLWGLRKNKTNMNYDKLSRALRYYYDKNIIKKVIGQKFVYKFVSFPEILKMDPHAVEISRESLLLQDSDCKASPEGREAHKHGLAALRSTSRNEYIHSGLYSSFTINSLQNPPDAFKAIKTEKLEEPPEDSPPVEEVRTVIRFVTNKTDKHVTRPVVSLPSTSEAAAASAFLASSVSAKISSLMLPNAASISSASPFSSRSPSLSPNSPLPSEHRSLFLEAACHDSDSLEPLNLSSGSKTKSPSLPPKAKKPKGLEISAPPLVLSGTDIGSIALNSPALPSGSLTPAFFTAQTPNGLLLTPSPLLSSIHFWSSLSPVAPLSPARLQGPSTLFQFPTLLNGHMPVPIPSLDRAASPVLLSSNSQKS
To be noted: protein: recombinant; tags: N-terminal GST; dsDNA, one strand shown. The essentials: as §1

Assay [10] deals with T7, FEV (Homo sapiens, UniProt Q99581 1-238).
T7 sequence: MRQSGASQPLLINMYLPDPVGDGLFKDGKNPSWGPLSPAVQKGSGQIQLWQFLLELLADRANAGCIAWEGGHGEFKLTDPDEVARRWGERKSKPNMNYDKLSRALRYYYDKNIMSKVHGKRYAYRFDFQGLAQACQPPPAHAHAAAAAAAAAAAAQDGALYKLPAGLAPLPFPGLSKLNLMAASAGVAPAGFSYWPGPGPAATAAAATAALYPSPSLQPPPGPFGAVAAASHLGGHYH
The settings on record: protein: recombinant; tags: N-terminal GST; dsDNA, one strand shown. The essentials:
as §1

Assay [11] concerns the target ETV5 (Homo sapiens, UniProt P41161 1-510). To be noted: protein: recombinant; tags: N-terminal GST; dsDNA, one strand shown. The essentials:
as §1

Assay [12] addresses HSF1 (Homo sapiens, UniProt Q00613 1-529). The settings on record: protein: recombinant; tags: N-terminal GST; chain copies: 3; dsDNA, one strand shown. The essentials: as §1
The target in assay [13] is T8, SPIC (Homo sapiens, UniProt Q8N5J4 1-248).
T8 sequence: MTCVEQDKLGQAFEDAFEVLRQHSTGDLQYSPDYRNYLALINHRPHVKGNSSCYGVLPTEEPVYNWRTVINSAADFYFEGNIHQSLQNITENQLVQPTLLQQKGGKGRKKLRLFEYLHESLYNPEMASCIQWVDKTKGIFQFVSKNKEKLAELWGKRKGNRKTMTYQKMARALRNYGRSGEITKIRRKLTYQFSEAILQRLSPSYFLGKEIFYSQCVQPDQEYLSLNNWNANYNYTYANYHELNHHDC
The settings on record: protein: recombinant; tags: N-terminal GST; dsDNA, one strand shown. The essentials: as §1

Assay [14] addresses ELF4 (Homo sapiens, UniProt Q99607 1-663). To be noted: protein: recombinant; tags: N-terminal GST; dsDNA, one strand shown. Summed up: as §1
For assay [15], the target named is T9, ELK4 (Homo sapiens, UniProt P28324-2 1-405).
T9 sequence: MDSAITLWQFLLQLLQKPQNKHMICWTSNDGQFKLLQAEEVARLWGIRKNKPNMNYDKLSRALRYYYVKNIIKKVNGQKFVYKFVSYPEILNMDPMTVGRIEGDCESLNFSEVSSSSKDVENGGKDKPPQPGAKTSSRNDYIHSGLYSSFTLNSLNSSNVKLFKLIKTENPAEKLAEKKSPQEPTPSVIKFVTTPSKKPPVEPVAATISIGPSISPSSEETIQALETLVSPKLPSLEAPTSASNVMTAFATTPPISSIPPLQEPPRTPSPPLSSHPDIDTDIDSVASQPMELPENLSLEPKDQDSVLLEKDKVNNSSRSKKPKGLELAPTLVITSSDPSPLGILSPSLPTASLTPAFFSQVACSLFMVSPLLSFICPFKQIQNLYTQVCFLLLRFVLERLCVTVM
The settings on record: protein: recombinant; tags: N-terminal GST; dsDNA, one strand shown. Summed up: as §1

The target in assay [16] is T10, ETV2 (Homo sapiens, UniProt O00321 1-342).
T10 sequence: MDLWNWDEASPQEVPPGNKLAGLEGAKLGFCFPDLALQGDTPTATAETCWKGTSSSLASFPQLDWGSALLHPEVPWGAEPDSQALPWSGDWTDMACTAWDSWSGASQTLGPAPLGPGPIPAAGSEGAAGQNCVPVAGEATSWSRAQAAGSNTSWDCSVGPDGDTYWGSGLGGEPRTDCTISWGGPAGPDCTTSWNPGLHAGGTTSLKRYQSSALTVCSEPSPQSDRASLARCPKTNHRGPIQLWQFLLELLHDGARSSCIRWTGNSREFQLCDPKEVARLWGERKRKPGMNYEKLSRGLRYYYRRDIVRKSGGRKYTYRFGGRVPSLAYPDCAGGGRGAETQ
To be noted: protein: recombinant; tags: N-terminal GST; dsDNA, one strand shown. The essentials:
as §1

Assay [17] deals with T11, ELF3 (Homo sapiens, UniProt P78545 1-371).
T11 sequence: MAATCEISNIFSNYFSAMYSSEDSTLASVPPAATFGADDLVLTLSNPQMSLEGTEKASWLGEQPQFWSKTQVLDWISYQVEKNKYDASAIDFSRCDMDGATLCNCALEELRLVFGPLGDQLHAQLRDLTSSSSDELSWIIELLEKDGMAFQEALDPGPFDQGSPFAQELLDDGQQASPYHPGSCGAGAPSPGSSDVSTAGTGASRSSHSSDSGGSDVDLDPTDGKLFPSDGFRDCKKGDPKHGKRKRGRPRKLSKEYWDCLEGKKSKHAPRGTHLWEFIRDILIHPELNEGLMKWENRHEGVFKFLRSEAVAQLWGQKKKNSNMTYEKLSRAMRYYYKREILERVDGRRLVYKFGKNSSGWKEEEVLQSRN
The settings on record: protein: recombinant; tags: N-terminal GST; dsDNA, one strand shown. The essentials: as §1

For assay [18], the target named is CRX (Homo sapiens, UniProt O43186 1-299). To be noted: protein: recombinant; tags: N-terminal GST; dsDNA, one strand shown. Summed up:
as §1

Assay [19] addresses ETV1 (Homo sapiens, UniProt P50549 1-477). The settings on record: protein: recombinant; tags: N-terminal GST; dsDNA, one strand shown. Summed up: as §1

Sequence of SPIB (Q01892 whole entry): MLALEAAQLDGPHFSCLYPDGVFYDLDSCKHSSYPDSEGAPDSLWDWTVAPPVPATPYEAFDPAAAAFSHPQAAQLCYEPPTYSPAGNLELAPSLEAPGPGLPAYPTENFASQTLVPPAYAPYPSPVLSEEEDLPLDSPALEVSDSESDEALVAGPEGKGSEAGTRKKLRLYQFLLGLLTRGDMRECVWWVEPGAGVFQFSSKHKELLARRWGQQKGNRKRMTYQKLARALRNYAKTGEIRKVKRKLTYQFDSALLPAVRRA
Sequence of HSF1 (Q00613 whole entry): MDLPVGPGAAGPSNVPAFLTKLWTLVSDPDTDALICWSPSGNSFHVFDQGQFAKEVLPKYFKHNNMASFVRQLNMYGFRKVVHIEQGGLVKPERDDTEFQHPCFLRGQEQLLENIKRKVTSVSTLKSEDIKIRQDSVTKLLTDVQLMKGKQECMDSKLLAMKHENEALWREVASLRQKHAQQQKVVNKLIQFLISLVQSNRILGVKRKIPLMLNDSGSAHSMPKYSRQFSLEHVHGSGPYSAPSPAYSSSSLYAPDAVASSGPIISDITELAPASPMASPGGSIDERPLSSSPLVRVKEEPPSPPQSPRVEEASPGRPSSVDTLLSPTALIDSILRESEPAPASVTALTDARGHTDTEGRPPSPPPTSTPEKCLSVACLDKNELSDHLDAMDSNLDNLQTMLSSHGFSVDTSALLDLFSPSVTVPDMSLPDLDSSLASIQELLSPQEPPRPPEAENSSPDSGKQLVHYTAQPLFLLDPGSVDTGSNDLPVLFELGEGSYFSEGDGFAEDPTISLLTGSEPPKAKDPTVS
Sequence of ETV5 (P41161 whole entry): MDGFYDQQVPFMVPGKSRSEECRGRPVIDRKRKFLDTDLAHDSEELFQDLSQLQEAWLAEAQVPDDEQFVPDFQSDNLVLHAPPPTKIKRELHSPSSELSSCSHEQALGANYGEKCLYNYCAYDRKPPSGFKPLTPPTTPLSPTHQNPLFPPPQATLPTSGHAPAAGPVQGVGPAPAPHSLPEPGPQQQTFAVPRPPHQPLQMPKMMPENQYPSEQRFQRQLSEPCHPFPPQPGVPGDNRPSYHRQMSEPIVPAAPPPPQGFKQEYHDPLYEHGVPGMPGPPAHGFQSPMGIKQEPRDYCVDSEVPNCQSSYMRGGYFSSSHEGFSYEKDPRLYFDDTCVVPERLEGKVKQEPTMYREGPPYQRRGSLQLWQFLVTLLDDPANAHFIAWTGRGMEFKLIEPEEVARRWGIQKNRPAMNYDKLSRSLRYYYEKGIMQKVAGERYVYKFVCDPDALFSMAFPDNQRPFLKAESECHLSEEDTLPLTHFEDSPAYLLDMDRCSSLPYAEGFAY
Sequence of ELF1 (P32519 whole entry): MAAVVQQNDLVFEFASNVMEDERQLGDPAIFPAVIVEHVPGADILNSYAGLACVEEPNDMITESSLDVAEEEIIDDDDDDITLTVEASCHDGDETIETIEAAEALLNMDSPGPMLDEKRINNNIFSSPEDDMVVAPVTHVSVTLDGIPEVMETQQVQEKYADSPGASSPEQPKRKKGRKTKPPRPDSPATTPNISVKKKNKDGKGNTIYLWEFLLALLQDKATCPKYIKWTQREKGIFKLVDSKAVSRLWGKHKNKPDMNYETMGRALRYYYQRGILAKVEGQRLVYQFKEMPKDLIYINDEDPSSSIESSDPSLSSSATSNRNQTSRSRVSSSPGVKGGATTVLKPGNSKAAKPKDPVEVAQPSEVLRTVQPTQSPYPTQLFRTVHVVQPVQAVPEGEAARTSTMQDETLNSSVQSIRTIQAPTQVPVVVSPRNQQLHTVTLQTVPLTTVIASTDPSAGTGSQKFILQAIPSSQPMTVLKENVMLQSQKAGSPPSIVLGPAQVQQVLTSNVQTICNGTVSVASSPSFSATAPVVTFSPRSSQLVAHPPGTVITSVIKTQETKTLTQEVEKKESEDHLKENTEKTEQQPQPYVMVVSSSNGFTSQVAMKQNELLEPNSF
Sequence of ELF4 (Q99607 whole entry): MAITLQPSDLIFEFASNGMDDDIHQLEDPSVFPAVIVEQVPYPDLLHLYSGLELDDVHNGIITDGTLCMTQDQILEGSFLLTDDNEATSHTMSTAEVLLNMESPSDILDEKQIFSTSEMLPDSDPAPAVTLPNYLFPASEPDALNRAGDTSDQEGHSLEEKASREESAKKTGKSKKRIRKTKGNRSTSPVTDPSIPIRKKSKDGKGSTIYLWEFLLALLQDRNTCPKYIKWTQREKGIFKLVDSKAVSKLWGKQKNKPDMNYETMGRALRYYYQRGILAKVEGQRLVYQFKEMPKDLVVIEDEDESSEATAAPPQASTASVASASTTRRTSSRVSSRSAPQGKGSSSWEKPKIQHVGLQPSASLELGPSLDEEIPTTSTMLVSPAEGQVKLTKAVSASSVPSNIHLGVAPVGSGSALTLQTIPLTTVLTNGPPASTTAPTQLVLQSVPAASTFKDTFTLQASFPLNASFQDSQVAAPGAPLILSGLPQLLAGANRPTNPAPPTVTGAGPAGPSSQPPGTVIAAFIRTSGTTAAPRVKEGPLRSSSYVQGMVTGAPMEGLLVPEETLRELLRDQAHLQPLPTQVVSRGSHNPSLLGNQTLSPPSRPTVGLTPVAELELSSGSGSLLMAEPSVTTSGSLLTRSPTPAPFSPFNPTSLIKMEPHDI
Sequence of ETV1 (P50549 whole entry): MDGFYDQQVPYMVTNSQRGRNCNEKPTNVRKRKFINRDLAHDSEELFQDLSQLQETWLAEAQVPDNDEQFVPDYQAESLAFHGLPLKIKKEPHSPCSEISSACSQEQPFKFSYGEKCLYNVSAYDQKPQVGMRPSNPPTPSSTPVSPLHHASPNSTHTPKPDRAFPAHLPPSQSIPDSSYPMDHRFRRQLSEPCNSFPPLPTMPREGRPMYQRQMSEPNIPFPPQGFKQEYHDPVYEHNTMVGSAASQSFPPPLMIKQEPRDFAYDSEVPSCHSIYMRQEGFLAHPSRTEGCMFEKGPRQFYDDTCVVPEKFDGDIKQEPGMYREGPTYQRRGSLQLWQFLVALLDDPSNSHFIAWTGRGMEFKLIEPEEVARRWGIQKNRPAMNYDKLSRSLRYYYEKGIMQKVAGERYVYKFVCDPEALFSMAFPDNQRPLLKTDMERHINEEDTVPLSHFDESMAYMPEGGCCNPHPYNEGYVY
Sequence of CRX (O43186 whole entry): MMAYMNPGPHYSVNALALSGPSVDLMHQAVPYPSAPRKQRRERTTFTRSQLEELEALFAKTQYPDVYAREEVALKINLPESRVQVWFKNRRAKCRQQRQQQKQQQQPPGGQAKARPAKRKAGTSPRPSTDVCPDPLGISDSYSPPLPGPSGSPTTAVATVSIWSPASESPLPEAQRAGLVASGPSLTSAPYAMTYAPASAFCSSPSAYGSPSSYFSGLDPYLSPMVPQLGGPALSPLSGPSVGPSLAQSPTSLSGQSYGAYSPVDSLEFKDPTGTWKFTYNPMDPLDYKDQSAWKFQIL

As to CTCCAG, the binding signal in assay [1] was 1.08 fold enrichment (6-mer frequency, TF over GST control); in assay [2], 1.12 fold enrichment (6-mer frequency, TF over GST control); in assay [3] it was 1.26 fold enrichment (6-mer frequency, TF over GST control); in assay [4], 1.16 fold enrichment (6-mer frequency, TF over GST control); in assay [5], 1.19 fold enrichment (6-mer frequency, TF over GST control); in [6], 1.17 fold enrichment (6-mer frequency, TF over GST control). In addition, the binding signal was 1.21 fold enrichment (6-mer frequency, TF over GST control) in assay [7]; 1.23 fold enrichment (6-mer frequency, TF over GST control) in assay [8]; 1.29 fold enrichment (6-mer frequency, TF over GST control) in assay [9]; 1.13 fold enrichment (6-mer frequency, TF over GST control) in assay [10]; 1.17 fold enrichment (6-mer frequency, TF over GST control) in [11]; 1.65 fold enrichment (6-mer frequency, TF over GST control) in assay [12]. In addition, the binding signal is 1.16 fold enrichment (6-mer frequency, TF over GST control) in assay [13]; 1.21 fold enrichment (6-mer frequency, TF over GST control) in [14]; 1.18 fold enrichment (6-mer frequency, TF over GST control) in assay [15]; 1.33 fold enrichment (6-mer frequency, TF over GST control) in assay [16]; 1.02 fold enrichment (6-mer frequency, TF over GST control) in assay [17]; 1.1 fold enrichment (6-mer frequency, TF over GST control) in [18]. Besides, the binding signal in assay [19] is 1.16 fold enrichment (6-mer frequency, TF over GST control).
